# Compound activity from PubChem BioAssay.
# The full list was thinned out, with hits kept by preference.
# Shiga inhibitor: blocks Shiga toxin action in Vero cells | Vero cells, Shiga toxin protein synthesis inhibition reporter | inhibition, % at 38.7 µM | 290,000 compounds, 9.2% hits | AID 2315; in the data active = inhibition mostly above about 28%, no sharp cut-off; inactive = mostly below about 43%; note: 0% is about no effect
# Sm TGR block: inhibitors of Schistosoma mansoni thioredoxin glutathione reductase; Q962Y6; purified TGR, DTNB reduction, TNB absorbance 405 nm; Potency, µM (doses to about 114 µM), for the others: at the highest dose activity change, negative = inhibition, usual class: inhibitors; 360,000 compounds, 3% hits; AID 485364; note: potency is the fitted concentration of half-maximal effect; % is set by controls: 0 for no effect and ±100 for the full control effect; nearly all actives have a fitted effect of over 60% in size
#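 TGR 20 nM + NADPH 100 uM (dispensed conc.), cpd preinc 15 min RT; start with NADPH (500 uM addition) then DTNB (15 mM addition). Kinetic TNB absorbance, 405 nm filter. Four-parameter Hill fit across titration.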
# Cycloheximide cs: counter-screen hit for Shiga toxin inhibitors, cycloheximide | cell reporter, cycloheximide protein synthesis inhibition counterscreen | max response, % | 300,000 compounds, 12% hits; in the data active = max response mostly above about 13%, no sharp cut-off; inactive = mostly below about 14%; note: read at 38.3 µM for the half of the compounds with a filed dose; 0% is about no effect
# Giardia FBPA inh: Giardia lamblia aldolase inhibition; A8B2U2; purified Giardia FBPA; Potency, µM (top dose mostly 59.6 µM), for the others: at the top dose activity, negative = inhibition, hits mostly inhibitors; 290,000 compounds, 0.71% hits; AID 2451; note: potency is the fitted concentration of half-maximal effect; % is set by controls: 0 for no effect and ±100 for the full control effect; nearly all actives have a fitted effect of over 55% in size
#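 40 nM FBPA preincubated 10 min at RT with compound (up to 57.5 uM final), then substrate plus GAPDH/TPI/NAD/arsenate coupling and diaphorase/resazurin added. Fluorescence read after 20 min at RT, 525/598 nm.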
# Tb PYK inh: blocks Trypanosoma brucei pyruvate kinase | Potency, µM (titrated, usually from 76.8 µM), for inactives: at the highest dose activity, negative = inhibition, usual class: inhibitors | TbPYK enzyme, Kinase-Glo Plus ATP luminescence, 45 min | Q57TT1 | 410,000 compounds, 0.12% hits; note: potency is the fitted concentration of half-maximal effect; % is set by controls: 0 for no effect and ±100 for the full control effect; nearly all actives have a fitted effect of over 50% in size
#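 In this concentration-response screen, enzyme-free wells defined baseline while DMSO plates tracked drift. Each reaction combined TbPYK, substrate, compound and 130 uM ADP for 45 min at room temperature. Kinase-Glo Plus luminescence gave the signal.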
# LmPK inhibitor: blocks Leishmania mexicana pyruvate kinase activity; Q27686; purified LmPK, Kinase-Glo ATP luminescence, 1 h; Potency, µM (doses to about 57.5 µM), inactives show at the highest dose activity change, negative = inhibition, hits mostly inhibitors; 290,000 compounds, 0.37% hits; note: potency is the fitted concentration of half-maximal effect; % is set by controls: 0 for no effect and ±100 for the full control effect
# Target sequence (Q27686 whole entry, looked up): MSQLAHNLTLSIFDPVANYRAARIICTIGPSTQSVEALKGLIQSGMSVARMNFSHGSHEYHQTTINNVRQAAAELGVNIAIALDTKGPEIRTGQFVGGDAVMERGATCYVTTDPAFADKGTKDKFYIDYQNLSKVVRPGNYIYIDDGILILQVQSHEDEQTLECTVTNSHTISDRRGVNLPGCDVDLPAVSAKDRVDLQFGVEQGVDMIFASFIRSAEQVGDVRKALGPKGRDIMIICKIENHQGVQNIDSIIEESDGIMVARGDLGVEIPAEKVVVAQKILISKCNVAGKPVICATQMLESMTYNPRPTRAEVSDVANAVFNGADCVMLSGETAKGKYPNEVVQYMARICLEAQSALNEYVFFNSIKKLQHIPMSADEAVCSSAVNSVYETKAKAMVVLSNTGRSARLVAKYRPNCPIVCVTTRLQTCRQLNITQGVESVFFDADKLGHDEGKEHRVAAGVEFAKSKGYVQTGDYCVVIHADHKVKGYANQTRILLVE
#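 Pyruvate kinase activity monitored as ATP production (luciferase luminescence). Conditions: 0.1 nM enzyme, 0.5 mM PEP, 0.1 mM ADP, 1 h, RT; normalized against uninhibited and no-enzyme wells.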
# * = called active by the depositor; u = inconclusive; x = not tested or not shown; [ ] = remark or other dose. Unless noted, calls come from the whole dose curve; as a rule, active = well fitted curve in the direction sought with a large enough effect; inconclusive = small, poorly fitted or top-dose-only effect, or another doubt; inactive = no such curve, though single readings can be large; an effect the other way counts as inactive or inconclusive.
SMILES,Shiga inhibitor,Sm TGR block,Cycloheximide cs,Giardia FBPA inh,Tb PYK inh,LmPK inhibitor
O=C(Nc1cc2c(cc1C(=O)O)OCCCO2)c1ccc(C(F)(F)F)cc1,76*,-4%,44*,x,0%,-3%
Cc1cc(C(=O)Nc2nnc(C3CCCCC3)s2)cs1,63,1%,38*,-2%,0%,-3%
COc1ccc(C(=O)N/N=C\c2ccoc2)cc1,28,-26%,24,-3%,-3%,-8%
COCCN=C1Sc2nc3ccc(C)cc3cc2CN1Cc1cccs1,36*,-23%,12*,-28%,-16%,5%
CN(C)S(=O)(=O)N1CCC(Oc2ccc(C(=O)NCC(C)(C)CO)cc2)CC1,6,4%,11,1%,1%,-1%
Cc1cccc(NC(=O)C(=O)NCC2CCCO2)c1 (centres undefined),51*,-24%,43*,0%,-2%,-7%
COc1ccc(C)cc1-n1nnc(-c2nc(-c3ccccc3Cl)no2)c1N,x,-6%,x,x,-11%,x
COc1cc(CNC(=O)c2ccc3c(c2)c(C)c(C)n3Cc2cccc(C)c2)cc(OC)c1OC,x,-8%,x,x,-2%,x
Fc1cc(F)c2ncc3c(-c4ccccc4)nn(-c4cccc(Cl)c4)c3c2c1,x,3%,x,x,0%,x
O=C(N/N=C/c1ccncc1)c1cc2ccccc2cc1O,31*,8%,32*,x,-13%,0%
O=C(Nc1ccc2c(c1)OCCO2)c1ccc(CN2CCOCC2)cc1,73*,4%,50*,7%,1%,-5%
CCOn1c(=O)c(-c2cc3ccccc3o2)[n+]([O-])c2ccccc21,163*,2%,47*,-2%,-10%,1%
O=C(NCc1ccco1)c1cc2ccccc2c(=O)o1,148*,u,67*,0%,2%,5%
O=C(/C=C/c1ccco1)NC(=S)Nc1cc(-c2nc3ccccc3s2)ccc1Cl,94*,u,58*,0%,6%,1%
O=C(Nc1ccc(Nc2ccccc2)cc1)c1c(Cl)cccc1Cl,x,x,x,x,-11%,x
FC(F)Oc1ccccc1NC(=S)Nc1cccnc1,-4,22µM*,-2,-6%,-4%,11%
Cc1cc(C)nc(NC(=S)NC(=O)c2ccccc2F)n1,x,x,x,x,0%,x
O=[N+]([O-])c1ccc(CSc2nc3ccccc3[nH]2)cc1,38*,-12%,35*,-5%,-4%,-17%
CCOc1ccc(CCNC(=O)c2cccc(-n3c(C)nc4cccnc43)c2)cc1,x,-2%,x,x,-5%[15.4 µM],x
CCC(=O)Nc1cccc(NC(=O)c2ccc3c(c2)OCO3)c1,61*,4%,19*,-8%,-3%,-19%
O=C(COc1ccc(NC(=O)c2cccs2)cc1)c1ccc(F)cc1,4,-21%,-1,x,-4%,0%
Cc1nc2cc(NS(=O)(=O)c3ccccc3F)ccc2s1,9,9%,4,-27%,-2%,5%
C=C(CO)C1Cc2c(ccc3c2OC2COc4cc(OC)c(OC)cc4C2C3=O)O1 (centres undefined),x,x,x,-5%,x,x
C[C@H](NC(=O)[C@@H]1Cc2ccccc2CN1C(=O)OC(C)(C)C)C(=O)NCc1ccco1,2,40µM*,-8,x,-3%,-10%
COc1cc(CN2CCN(S(=O)(=O)c3ccccc3)CC2)cc(OC)c1O,x,4.5µM*,x,x,0%,x
SMILES,Shiga inhibitor,Sm TGR block,Cycloheximide cs,Giardia FBPA inh,Tb PYK inh,LmPK inhibitor
C=C(C)CN=CC1(C)CCC(C)=CO1 (centres undefined),x,x,x,x,-5%,x
CCOc1ccc(CNCc2c(C(=O)O)c(C)n(Cc3c(F)cccc3Cl)c2C)cc1OC,x,-12%,x,x,-11%,x
COc1cc2c(=O)n(Cc3ccccc3Cl)c(=O)n(CC(=O)Nc3ccc(C)c(C)c3)c2cc1OC,x,6%,x,x,3%,x
O=C1C2CC=C(Cl)CC2C(=O)N1CCc1c[nH]c2ccccc12 (centres undefined),47*,-15%,22*,-1%,-11%,5%
Cc1nn(-c2ccccc2)cc1/C=N/NC(N)=S,40*,1%,13,-17%,0%,-12%
COc1ccc(C(=O)N2CCC[C@@]3(CCN(Cc4nccs4)C3)C2)cc1,x,x,x,3%,10%,x
COc1ccc(CCNC(=O)CCCCn2c(=O)c3ccccc3n(Cc3ccc(Cl)cc3)c2=O)cc1OC,x,5%,x,x,-1%,x
O=S(=O)(c1ccc(Br)s1)N1CCN(c2ccc(F)cc2)CC1,-4,25µM*,11,-13%,-5%,1%
O=C(Nc1ccc2oc(-c3ccncc3)nc2c1)c1ccco1,48,35µM*,27*,-5%,-11%,0%
COC(=O)COc1ccc(S(=O)(=O)N2CCc3ccccc3C2)cc1C,-9,-17%,-4,0%,2%,0%
CCOP(=O)(OCC)C(=Cc1cc(C(C)(C)C)c(O)c(C(C)(C)C)c1)P(=O)(OCC)OCC,-5,x,-4,1%,x,x
COc1cccc(NC(=O)c2ccc3c(c2)OCO3)c1,63*,0%,32*,4%,-28%,-29%
Cc1ccc(/C=C/C(=O)NC2CCCCCCC2)o1,74*,2.5µM*,41*,-17%,7.9µM*,-7%
O=C(CCCSc1nc2ccccc2s1)NCc1ccco1,81,-48%,16*,0%,-1%,7%
O=C(O)c1ccc2c(c1)C(=O)N([C@H](Cc1ccc(O)cc1)C(=O)O)C2=O,-6,-4%,0,5%,x,x
COc1cccc(NC(=O)CSc2nccn2C2CCCC2)c1,x,-6%,x,x,-2%,x
COCCNc1ncnc2c1[nH]c1ccccc12,9,8%,6,-1%,-2%,-3%
COc1ccc(C(=O)NC(=S)Nc2cccnc2)cc1[N+](=O)[O-],22,16µM*,3,-15%,-8%,3%
COCCNC(=O)C1(C)C=CC2(CCCCC2)N1C(=O)c1ccccc1 (centres undefined),-11,-5%,-2,-1%,7%,1%
Cn1cc(Cl)cc(C(=O)Nc2ccccc2)c1=O,59*,50%,34*,5%,-2%,-8%
COc1ccc(/C=N/NC(N)=S)cc1,18,-1%,13*,u,3%,4%
COC(=O)C1=C(C(=O)OC)[C@@H]2N(C)c3ccccc3[C@@]23C[C@@H](CO)N(C(=O)c2ccco2)C3=N1,x,x,x,5%[12.9 µM],x,4%[11.5 µM]
